Structures are written as SMILES. About 83,000 compounds went through this panel and 20% of them were active in at least one assay; those are over-represented in the sample as a whole.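 Method: cells in 96-well plates; compound added at one concentration; 48 h incubation; percent growth measured; values under 10 scored active.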 Values without a mark were called inactive. Activity calls are given as the source filed them.

Among the test systems are SR leukemia; RPMI-8226 leukemia; OVCAR-8 ovarian; OVCAR-5 ovarian; SK-OV-3 ovarian; IGROV1 ovarian; OVCAR-3 ovarian; HS 578T breast; NCI/ADR-RES ovarian.
Common to all, as to test: NCI-60 one-dose screen, 48 h (100 = growth as untreated, 0 = no growth, -100 = all killed)
Common to all, as to settings: 10 µM unless noted

As to `COC(=O)C(c1ccccc1)C(CC(=O)c1ccccc1)c1ccccc1` (stereo unspecified), the growth with SR leukemia was 87.5%; in the test with RPMI-8226 leukemia, 71.1%; in the test with OVCAR-8 ovarian, 102%; in the test with OVCAR-5 ovarian it was 93.3%; with SK-OV-3 ovarian it was 31.8%; in the test on IGROV1 ovarian it was 83.3%. The growth in the test with OVCAR-3 ovarian was 81.3%; in the test on HS 578T breast it was 102%; in the test with NCI/ADR-RES ovarian it was 83.5%.
Consider `CC(c1ccccc1)n1ccnc1CO` (stereo unspecified), for which the growth in the test on SR leukemia was 104%; with RPMI-8226 leukemia, 95.6%; in the test on OVCAR-8 ovarian, 112%; in the test with OVCAR-5 ovarian, 104%; in the test with SK-OV-3 ovarian, 96.8%; in the test on IGROV1 ovarian, 94.2%. In addition, the growth was 115% with OVCAR-3 ovarian, 92.1% with HS 578T breast and 99.8% with NCI/ADR-RES ovarian.
For the compound `O=C(CSc1nc2sc3c(c2c(=O)n1Cc1ccccc1)CCCC3)N1CCN(c2ccccc2)CC1`, the growth in the test with SR leukemia was 101%; with RPMI-8226 leukemia, 94.1%; with OVCAR-8 ovarian, 97.9%; in the test with OVCAR-5 ovarian it was 102%; with SK-OV-3 ovarian it was 92.1%; in the test with IGROV1 ovarian, 103%. In addition, the growth with OVCAR-3 ovarian is 106%; with HS 578T breast it was 101%; with NCI/ADR-RES ovarian, 94.8%.
For the compound `CN(C)Cc1c(-c2ccccc2)[nH]c2ccccc12`, the growth in the test with SR leukemia is 95.6%; in the test on RPMI-8226 leukemia, 85.7%; in the test with OVCAR-8 ovarian, 102%; with OVCAR-5 ovarian, 96.1%; in the test with SK-OV-3 ovarian, 81.7%; with IGROV1 ovarian, 110%. For the same compound, the growth was 103% in the test on OVCAR-3 ovarian, 100% in the test on HS 578T breast and 98.2% with NCI/ADR-RES ovarian.
`C[C@H]1[C@H](C)CC[C@]2(CO)CC[C@]3(C)C(=CC[C@@H]4[C@@]5(C)CCCNC(C)(C)[C@@H]5CC[C@]43C)[C@H]12`: the growth with SR leukemia was -49.9% (active); in the test on RPMI-8226 leukemia it was -39.7% (active); with OVCAR-8 ovarian, 9.93% (active); in the test on OVCAR-5 ovarian it was 28.4%; with SK-OV-3 ovarian it was 69.6%; in the test on IGROV1 ovarian, -57.9% (active). Besides, the values for the growth in the test on OVCAR-3 ovarian, with HS 578T breast and in the test on NCI/ADR-RES ovarian were 6.84% (active), 10.5% and 17.6%, respectively.
Regarding `CC1(C)CCCN1CCCN1c2ccccc2Sc2ccc(Cl)cc21`, the growth in the test on SR leukemia is 35.7%; in the test on RPMI-8226 leukemia, 28.6%; with OVCAR-8 ovarian, 95.8%; in the test on OVCAR-5 ovarian it was 89.3%; in the test with SK-OV-3 ovarian, 75.5%; in the test on IGROV1 ovarian, 60.2%. Further, the growth in the test on OVCAR-3 ovarian was 68.5%; in the test on HS 578T breast it was 76.6%; in the test with NCI/ADR-RES ovarian, 61%.
As to `COc1cc(C2CC(c3cccc(Nc4ccncc4)c3)=NN2C(C)=O)cc(OC)c1OC` (stereo unspecified), the growth with SR leukemia is 27.3%; in the test on RPMI-8226 leukemia, 94.4%; with OVCAR-8 ovarian it was 97%; in the test with OVCAR-5 ovarian it was 98.9%; in the test with SK-OV-3 ovarian, 90.6%; with IGROV1 ovarian it was 89.2%. Further, the growth with OVCAR-3 ovarian is 96.3%; in the test on HS 578T breast, 86%; in the test with NCI/ADR-RES ovarian, 97.9%.
On to `CCNC(=O)c1[nH]cc(-c2ccc(OC)cc2)c1-c1cc(OC)cc(OC)c1`, for which the growth was 92.6% in the test on SR leukemia; 87.7% with RPMI-8226 leukemia; 93.4% with OVCAR-8 ovarian; 99.6% in the test on OVCAR-5 ovarian; 145% in the test with SK-OV-3 ovarian; 80.3% with IGROV1 ovarian. Further, the growth with OVCAR-3 ovarian was 83.5%; in the test on HS 578T breast, 87.1%; in the test with NCI/ADR-RES ovarian it was 86.9%.
Turning to `CN1CCCC1=Nc1ccccc1`, the growth in the test on SR leukemia is 91.9%; with RPMI-8226 leukemia, 107%; with OVCAR-8 ovarian, 105%; in the test with OVCAR-5 ovarian, 118%; in the test on IGROV1 ovarian, 111%; in the test with OVCAR-3 ovarian, 128%. In addition, the values for the growth with HS 578T breast and in the test on NCI/ADR-RES ovarian were 106% and 104%, respectively.
With `OC(c1ccccc1)c1ccccn1` (stereo unspecified), the growth is 99.1% with SR leukemia; 101% in the test with RPMI-8226 leukemia; 95.9% in the test with OVCAR-8 ovarian; 108% in the test on OVCAR-5 ovarian; 92% in the test on SK-OV-3 ovarian; 106% in the test on IGROV1 ovarian. Besides, the growth is 105% in the test with OVCAR-3 ovarian, 91% in the test with HS 578T breast and 110% in the test with NCI/ADR-RES ovarian.
Turning to `CCCCCCCCCCCCC1CCC/C=C\CCC(=O)O1` (stereo unspecified), the growth in the test on SR leukemia was 71.4%; with RPMI-8226 leukemia it was 94%; in the test on OVCAR-8 ovarian it was 100%; with OVCAR-5 ovarian, 102%; in the test on SK-OV-3 ovarian, 95.3%; with IGROV1 ovarian it was 102%. Moreover, the growth in the test on OVCAR-3 ovarian was 102%; in the test on HS 578T breast, 107%; with NCI/ADR-RES ovarian, 102%.
Regarding `COc1cc(OC)c(/C=C/C(=O)c2ccc(Nc3ncnc4ccccc34)cc2)c(OC)c1`, the growth is 1.91% (active) in the test on SR leukemia; 12.2% with RPMI-8226 leukemia; -44% (active) with OVCAR-8 ovarian; 8.12% (active) in the test on OVCAR-5 ovarian; -42.4% (active) in the test with SK-OV-3 ovarian; -67.8% (active) in the test on OVCAR-3 ovarian. The figures for the growth with HS 578T breast and with NCI/ADR-RES ovarian were -13.2% (active) and -17.2% (active), respectively.
Take `[2H]C1([2H])NC([2H])([2H])C([2H])([2H])N(c2ccc(Nc3ncc4cc(C(=O)N(C)C)n(C5CCCC5)c4n3)nc2)C1([2H])[2H]`: the growth is 39.8% in the test on SR leukemia; 34.8% with RPMI-8226 leukemia; 85.2% with OVCAR-8 ovarian; 39.8% in the test with OVCAR-5 ovarian; 58.3% with SK-OV-3 ovarian; 73.4% in the test on IGROV1 ovarian. Moreover, the results for the growth in the test on HS 578T breast and in the test with NCI/ADR-RES ovarian were 71.2% and 104%, respectively.
On to `CC(=O)OC1CCC2(C)C(CCC3C4CC=C(C(C)=O)C4(C)OC(=O)CC32)C1` (stereo unspecified), for which the growth in the test with SR leukemia is -48.4% (active); in the test on RPMI-8226 leukemia it was -31.7% (active); with OVCAR-8 ovarian, -20.4% (active); in the test with OVCAR-5 ovarian it was 75.1%; in the test with SK-OV-3 ovarian, 109%; in the test on IGROV1 ovarian, 61.5%. For the same compound, the growth in the test on OVCAR-3 ovarian is -36.2% (active); in the test on HS 578T breast, 75.1%; in the test with NCI/ADR-RES ovarian, 37.5%.
Consider `FCc1nc2nc(Cl)c(Cl)nc2[nH]1`, for which the growth in the test on SR leukemia is 95.9%; in the test on RPMI-8226 leukemia it was 97%; in the test with OVCAR-8 ovarian, 102%; in the test with OVCAR-5 ovarian, 93.3%; in the test with SK-OV-3 ovarian, 97.1%; in the test with IGROV1 ovarian, 108%. Moreover, the values for the growth with HS 578T breast and with NCI/ADR-RES ovarian were 101% and 107%, respectively.

Source of the values: PubChem BioAssay (NCI).
